Bioassay records (PubChem)
Mdm2 MdmX PPI – disrupts the human Mdm2-MdmX interaction | O15151+Q00987 | SaOS-2 split-luciferase Mdm2/MdmX complementation, luminescence | inhibition, % at 8 µM | hit rate 3% among 330,000 | AID 485346;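 active = inhibition of at least 50% at 8 µM in the primary screen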
Target sequence (O15151 whole entry, looked up): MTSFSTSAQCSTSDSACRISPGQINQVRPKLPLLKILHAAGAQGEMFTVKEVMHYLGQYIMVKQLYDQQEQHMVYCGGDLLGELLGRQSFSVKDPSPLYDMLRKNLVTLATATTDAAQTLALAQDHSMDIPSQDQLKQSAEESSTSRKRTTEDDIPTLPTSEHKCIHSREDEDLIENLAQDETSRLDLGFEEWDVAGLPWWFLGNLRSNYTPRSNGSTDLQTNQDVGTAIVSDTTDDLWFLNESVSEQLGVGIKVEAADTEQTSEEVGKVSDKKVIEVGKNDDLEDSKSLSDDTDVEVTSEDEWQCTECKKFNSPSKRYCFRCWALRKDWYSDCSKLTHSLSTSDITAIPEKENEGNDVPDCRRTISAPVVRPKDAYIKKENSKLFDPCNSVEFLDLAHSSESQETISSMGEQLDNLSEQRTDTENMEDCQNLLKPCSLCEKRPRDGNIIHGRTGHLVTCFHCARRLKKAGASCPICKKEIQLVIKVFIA
Target sequence (Q00987 whole entry, looked up): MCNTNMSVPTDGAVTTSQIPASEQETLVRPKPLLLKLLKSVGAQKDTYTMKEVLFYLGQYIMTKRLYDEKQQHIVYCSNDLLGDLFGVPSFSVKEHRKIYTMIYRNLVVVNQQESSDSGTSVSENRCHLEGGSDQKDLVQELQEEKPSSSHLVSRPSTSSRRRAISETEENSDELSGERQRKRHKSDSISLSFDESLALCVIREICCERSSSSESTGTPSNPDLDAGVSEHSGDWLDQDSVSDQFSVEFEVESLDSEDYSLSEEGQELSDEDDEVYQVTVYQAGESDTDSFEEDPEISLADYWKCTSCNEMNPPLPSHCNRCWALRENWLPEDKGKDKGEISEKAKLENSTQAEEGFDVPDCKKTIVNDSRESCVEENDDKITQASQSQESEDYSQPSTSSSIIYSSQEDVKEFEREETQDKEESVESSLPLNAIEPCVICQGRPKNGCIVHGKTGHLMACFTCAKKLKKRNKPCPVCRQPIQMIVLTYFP
tim10-1 inh – tim10-1 yeast growth inhibition; S. cerevisiae tim10-1 ts strain growth, BacTiter-Glo, 24 h; AID 463190; inhibition, % at 20 µM; hit rate 2.2% among 330,000;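 active = inhibition of at least 40%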;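 also: mutant grown at 25 °C; 0% = DMSO wells with yeast and 100% = wells holding no yeast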
MPTP inh – blocks calcium-induced mitochondrial swelling; isolated mouse mitochondria, Ca2+ swelling absorbance, 30 min; inhibition, % at 10 µM; hit rate 1.4% among 360,000; AID 602449;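 active = inhibition of 50% or more, scaled per plate between neutral and stimulator controls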;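 also: 0% = DMSO wells given calcium and 100% = 1 mM EGTA wells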
TIM10 inh – inhibits growth of TIM10 yeast strain; inhibition, % at 10 µM; S. cerevisiae TIM10 strain growth, BacTiter-Glo luminescence, 24 h; hit rate 1.4% among 330,000; AID 463195;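 active = inhibition of 40% or more at the single tested concentration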;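 also: wild-type TIM10 isogenic control strain grown at permissive 25 °C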
tim23-1 inh – inhibits growth of tim23-1 mutant yeast; S. cerevisiae tim23-1 growth, BacTiter-Glo luminescence, 24 h; inhibition, % at 20 µM; hit rate 1.3% among 330,000;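 active = growth inhibition of the mutant yeast at or above 50%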;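 also: temperature-sensitive mutant grown at 25 °C; plate controls were DMSO-treated mutant yeast for no effect and medium wells lacking yeast for full effect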
tim10-1 confirm – confirmation of tim10-1 mutant yeast growth inhibitors | AID 463213 | inhibition, % at 20 µM | shares compounds with tim10-1 inh | S. cerevisiae tim10-1 ts strain growth, BacTiter-Glo, 24 h | hit rate 56% among 7,400;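 active = inhibition of yeast growth at or above a set limit in either of two repeat tests at 20 µM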;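 also: tim10-1 mutant grown at permissive 25 °C to find synthetic lethal compounds; 0% = DMSO yeast wells and 100% = medium wells without yeast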
tim10 confirm – TIM10 yeast growth inhibition, confirmed | shares compounds with TIM10 inh | S. cerevisiae tim10 strain growth, BacTiter-Glo luminescence, 24 h | inhibition, % at 10 µM | hit rate 63% among 4,600 | AID 463215;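 active = inhibition of yeast growth at or above a set limit in either of two replicates at 10 µM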;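 also: this counterscreen used the strain with wild-type TIM10; 0% = yeast with DMSO and 100% = medium wells lacking yeast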
tim23-1 conf – confirmation of tim23-1 mutant yeast growth inhibitors | hit rate 83% among 4,400 | AID 463218 | shares compounds with tim23-1 inh | inhibition, % at 20 µM | S. cerevisiae tim23-1 growth, BacTiter-Glo luminescence, 24 h;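 active = inhibition above about 39% in either of two replicate wells at 20 µM, limit read from the data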;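 also: temperature-sensitive tim23-1 mutant grown at 25 °C; 0% = DMSO wells with yeast and 100% = medium wells without yeast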
Starred values were filed as active, the others as inactive; . = no result given. A selection: hits, their analogues and other compounds. The true share with any hit is near 6.3%.

SMILES | Mdm2 MdmX PPI | tim10-1 inh | MPTP inh | TIM10 inh | tim23-1 inh | tim10-1 confirm | tim23-1 conf | others
O=C(Nc1ccc(Cl)cc1Cl)NC1CCCC1 | 0 | 2 | 2 | -2 | 7 | . | .
COc1ccc(/C=N/NC(=O)c2nn(C)cc2Br)cc1CSCc1ccco1 | 2 | 44* | 0 | 26 | 52* | 20 | 47*
COc1ccc(Nc2nc(-c3cccc(OC)c3O)nc3ccccc23)cc1 | 37 | 28 | 1 | 10 | 34 | . | .
NNc1nc(-c2ccccc2)cc(-c2ccccc2O)n1 | 45 | 44* | 1 | 48* | 55* | 47* | 59* | tim10 confirm=42*
Cc1ccc(NC(=S)NC(=O)C2CC2)cc1Cl | 6 | 49* | 0 | 30 | 61* | 14 | 49*
COc1ccc(NC(=O)c2cc(-c3cccnc3)nc3ccc(C)cc23)cc1OC | . | . | -1 | . | . | . | .
Cn1c(=O)c2c(SCC(=O)NCCc3ccccc3)nc(C3CC3)nc2n(C)c1=O | 5 | 5 | . | 3 | 12 | . | .
COC(=O)[C@]12CCCCC=C1N(CCC1=CCCCC1)C(=O)[C@H](CC(=O)N1CCN(C(=O)c3ccco3)CC1)C2 | . | . | -1 | . | . | . | .
CCOC(=O)N1C(=O)C2(CCCCC2)N(c2ccccc2Cl)C1=S | 9 | 60* | 31 | 57* | 78* | 52* | 68* | tim10 confirm=-2
O=C1c2ccccc2C(c2nnnn2-c2ccc3c(c2)OCCO3)N1Cc1ccc(F)cc1 (stereo unspecified) | . | . | 2 | . | . | . | .
CC(C)CC1C(=O)N(Cc2cn(CCC3OCCCO3)nn2)CCS(=O)(=O)N1Cc1ccc(-c2ccncc2)cc1 (stereo unspecified) | . | . | 0 | . | . | . | .
CCOC(=O)C1=C(N)n2c(s/c(=C\c3ccncc3)c2=O)=C(C(=O)OCC)C1c1ccncc1 (stereo unspecified) | 15 | 13 | 0 | 18 | 16 | . | .
CC1=C(C(=O)N2CCOCC2)CC(CC(=O)NC2CC2)C(=O)N1Cc1ccc(F)cc1 (stereo unspecified) | . | . | 0 | . | . | . | .
O=C(/C=C/c1ccc(Cl)cc1Cl)n1cccn1 | 23 | 56* | 0 | 53* | 66* | 58* | 84* | tim10 confirm=-26
CCCCCCNS(=O)(=O)c1ccc(Cl)s1 | 2 | 43* | 31 | -1 | 56* | 26 | 47*
CC1C(=O)N(Cc2cn(CC3CCCCC3)nn2)CCS(=O)(=O)N1Cc1ccc(-c2ccccc2)cc1 (stereo unspecified) | . | . | -1 | . | . | . | .
O=C(COC(=O)c1cccc(S(=O)(=O)N2CCOCC2)c1)NC1CCCCC1 | . | . | 0 | . | . | . | .
N#C/C(=C\c1cccc(Br)c1)C(=O)N1CCCCC1 | 12 | 70* | -2 | 63* | 81* | 68* | 73* | tim10 confirm=74*
CC(C)(C)NC(=O)C1c2ccccc2OCC(=O)N1Cc1ccc2c(c1)OCO2 (stereo unspecified) | . | . | -2 | . | . | . | .
O=C(COc1cccc(F)c1)Nc1nc(-c2ccccn2)cs1 | . | . | -1 | . | . | . | .
O=[N+]([O-])c1ccc(/C=N/NC(=S)Nc2ccccc2F)o1 | 11 | 56* | 0 | 43* | 55* | 47* | 58* | tim10 confirm=-6
C[C@]12CC[C@H](O)CC1=CCC1C2CC[C@@]2(C)C1CC[C@@H]2NCc1ccccc1 (stereo partly specified) | . | . | 0 | . | . | . | .
COc1cccc(CN2CCN(C(=O)[C@H]3O[C@@H](n4cnc5c(N)ncnc54)[C@H](O)[C@@H]3O)CC2=O)c1 | . | . | -1 | . | . | . | .
CC(C)Cc1ccc(-c2cc(=O)[nH][nH]2)cc1 | -11 | 59* | -1 | 7 | 53* | 28 | 44*
COc1ccc(-c2csc(NC(=O)c3ccccc3F)c2C(=O)O)cc1 | -2 | 81* | 0 | 75* | 85* | 75* | 86* | tim10 confirm=72*
SMILES | Mdm2 MdmX PPI | tim10-1 inh | MPTP inh | TIM10 inh | tim23-1 inh | tim10-1 confirm | tim23-1 conf | others
COc1ccc(OC)c(NC(=O)C2CCN(c3cc(-c4ccccc4)nc4ncnn34)CC2)c1 | 38 | 7 | 1 | 11 | 4 | . | .
CCN(CC)C(=O)C1=C(C)N(CCC2=CCCCC2)C(=O)C(CC(=O)NCCCN(C)C)C1 (stereo unspecified) | . | . | 0 | . | . | . | .
CC1Cc2ccccc2N1C(=S)NC(=O)c1cccc(Br)c1 (stereo unspecified) | 31 | 44* | -5 | 59* | 52* | 32* | 58* | tim10 confirm=5
N#Cc1ccc2sn(-c3ccccc3)c(=O)c2c1 | . | . | 9 | . | . | . | .
C[C@H](CO)N1C[C@H](C)[C@@H](CN(C)C(=O)c2ccccc2)OCc2cnnn2CCCC1=O | . | . | 0 | . | . | . | .
C/C(=N\OC(=O)Nc1ccc(Cl)cc1)c1ccc(F)c(F)c1 | 15 | 51* | 1 | 14 | 57* | 54* | 59*
O=S(=O)(c1cccc(Br)c1)N1CCN(c2ccnc3cc(Cl)ccc23)CC1 | 30 | 50* | 23 | 36 | 52* | 30* | 47*
Cc1c(Cl)cccc1NC(=O)COC(=O)c1c2c(nc3ccccc13)CCN(Cc1ccccc1)C2 | 38 | 30 | 14 | 28 | 17 | . | .
CN=C1S/C(=C\c2ccc(O)c(Br)c2)C(=O)N1C | 12 | 56* | 2 | 37 | 62* | 50* | 63*
CCOC(=O)C1=C(Cc2ccc(C)cc2)C(=O)c2ccccc2C1=O | 2 | 62* | . | 57* | 61* | 68* | 60* | tim10 confirm=67*
Cc1ccc(N=c2ssnc2Cl)cc1 | -6 | 64* | 1 | 27 | 66* | 63* | 90*
C[C@H]1CN([C@@H](C)CO)C(=O)CCCn2cc(nn2)CO[C@@H]1CN(C)C(=O)Nc1cccc(Oc2ccccn2)c1 | . | . | 0 | . | . | . | .
O=C(NC(=S)Nc1ccc(N2CCOCC2)c(Cl)c1)c1cccs1 | 0 | 22 | 1 | 9 | 16 | . | .
CCCCNC(=S)NC(=O)c1ccc(Cl)cc1Cl | 0 | 49* | 0 | 38 | 54* | 37* | 53*
N#C/C(=C\c1cccc([N+](=O)[O-])c1)c1ccccn1 | 4 | 56* | -1 | 39 | 63* | 72* | 56*
Cc1csc(-c2nc3ccccc3n2C(C(=O)NC(C)(C)C)c2cc3ccccc3o2)c1 (stereo unspecified) | . | . | -1 | . | . | . | .
CCCNC(=O)C1(C)CCCN(C(=O)c2ccc(C)c(F)c2)C1 (stereo unspecified) | . | . | 0 | . | . | . | .
N/C(=N\OC(=O)Cc1ccc([N+](=O)[O-])cc1)c1ccc([N+](=O)[O-])cc1 | 17 | 7 | 0 | 11 | 28 | . | .
O=C(CSc1nnc(-c2ccccn2)n1Cc1ccco1)c1ccc(Cl)cc1 | 18 | 14 | 3 | 3 | 35 | . | .
